AmpC no deterg = qHTS Inhibitors of AmpC Beta-Lactamase (assay without detergent); P00811; AmpC nitrocefin hydrolysis, absorbance 480 nm, 0.0001% Triton; Potency, µM (doses to about 57.1 µM), without a hit: at the top dose activity change, negative = inhibition, hits mostly inhibitors; 0.52% of 330,000 active; AID 485341, 2010;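 also: potency is read from the fitted curve at half-maximal effect; plate controls were no compound for no effect and no enzyme for full effect; nearly all actives have a fitted effect of over 20% in size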
Target sequence (P00811 whole entry, looked up): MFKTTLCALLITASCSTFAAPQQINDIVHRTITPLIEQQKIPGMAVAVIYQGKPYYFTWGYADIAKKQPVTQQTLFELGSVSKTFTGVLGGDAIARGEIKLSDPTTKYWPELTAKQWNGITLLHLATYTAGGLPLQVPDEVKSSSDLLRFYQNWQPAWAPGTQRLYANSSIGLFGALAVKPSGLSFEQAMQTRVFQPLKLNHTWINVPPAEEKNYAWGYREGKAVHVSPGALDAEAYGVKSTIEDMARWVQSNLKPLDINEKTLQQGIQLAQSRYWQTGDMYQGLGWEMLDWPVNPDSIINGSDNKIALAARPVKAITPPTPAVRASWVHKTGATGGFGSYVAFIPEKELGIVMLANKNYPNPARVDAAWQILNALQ
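AmpC (5.3 nM in the dispensed reagent) in 20 mM phosphate pH 7.0 with 0.01% (detergent screen) or 0.0001% Triton X-100 was preincubated with compounds for 15 min at room temperature. Nitrocefin was then added from an 800 uM solution, and hydrolysis was followed at 480 nm.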
Shiga toxin inh = A qHTS for Small Molecule Inhibitors of Shiga Toxin. Vero cells, Shiga toxin protein synthesis inhibition reporter. inhibition, % at 38.7 µM. 9.2% of 290,000 active; in the data active = inhibition mostly above about 28%, no sharp cut-off; inactive = mostly below about 43%; also: 0% is about no effect
AmpC detergent = qHTS Inhibitors of AmpC Beta-Lactamase (assay with detergent) | P00811 | AmpC hydrolysis of nitrocefin, absorbance 480 nm, 0.01% Triton | Potency, µM (doses to about 114 µM), for inactives: at the top dose activity change, negative = inhibition, usual class: inhibitors | 0.041% of 370,000 active | AID 485294, 2010;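 also: potency is read from the fitted curve at half-maximal effect; 0% = no-compound wells and -100% = no-enzyme wells; nearly all actives have a fitted effect of over 25% in size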
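AmpC (5.3 nM in the dispensed reagent) in 20 mM phosphate pH 7.0 with 0.01% (detergent screen) or 0.0001% Triton X-100 was preincubated with compounds for 15 min at room temperature. Nitrocefin was then added from an 800 uM solution, and hydrolysis was followed at 480 nm.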
NS1 function inh = qHTS Assay for Inhibitors of Influenza NS1 Protein Function; 0.4% of 270,000 active; AID 2326, 2010; Potency, µM (titrated, usually from 46.1 µM), inactives show at the highest dose activity, positive = more growth; calls by dose curve; also: potency is read from the fitted curve at half-maximal effect; actives are rising curves; nearly all actives have a fitted effect of over 50% in size
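S. cerevisiae expressing influenza A NS1, grown in glucose, washed, then diluted 1:100 into pH 6.0 -URA galactose medium with 23 nl compound. Growth recovery read as OD600; NS1-free strain serves as control.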
CHX counter = Cycloheximide Counterscreen for Small Molecule Inhibitors of Shiga Toxin; AID 2314, 2010; cell reporter, cycloheximide protein synthesis inhibition counterscreen; 12% of 300,000 active; max response, %; in the data active = max response mostly above about 13%, no sharp cut-off; inactive = mostly below about 14%; also: read at 38.3 µM for the half of the compounds with a filed dose; 0% is about no effect
* marks the source's active call; other numbers are inactive results; u = inconclusive; x = not tested or not shown; [ ] = another dose, or the depositor's remark. The entries come from a sample that favours hits as a whole. Unless noted, calls follow the shape of the dose curve; as a rule, active = well fitted curve in the direction sought with a large enough effect; inconclusive = small, poorly fitted or top-dose-only effect, or another doubt; inactive = no such curve, though single readings can be large; an effect the other way counts as inactive or inconclusive.

SMILES	AmpC no deterg	Shiga toxin inh	AmpC detergent	NS1 function inh	CHX counter
Cc1cc(=O)oc2c(OS(C)(=O)=O)c(OS(C)(=O)=O)ccc12	x	x	x	-0.3%	x
O=C(Nc1ccccc1)c1ccccc1N=Cc1cccc(O)c1	-43.1%	6.8	2.0%	-0.8%	1.1
CC[C@@]1(C(=O)OC)N[C@H](CN(C)S(=O)(=O)c2ccc(-c3ccccc3)cc2)[C@@H]2C(=O)N(Cc3ccccc3)C(=O)[C@@H]21	-8.7%	x	x	x	x
CCOc1ccc2nc(Cl)c(/C=C/C(=O)c3ccco3)cc2c1	-27.3%	26.3	1.3%	-1.2%	16.1
C#Cc1cccc(NC(=O)c2ccc3c(c2)C(=O)N(Cc2cccnc2)C3=O)c1	-57.5%	-11.9	-5.5%	12.6%	38.8*
Cc1cc2ccccn2c1C(=O)c1cccc([N+](=O)[O-])c1	-8.2%	13.5	8.7%	x	-1.8
COc1ccc(CCNc2c3ccccc3nc3ccccc23)cc1OC	-24.0%	36.4	-4.0%	-48.4%	9.4
COc1ccc(-c2cc3c(=O)n(CC(=O)Nc4cc(C)ccc4C)ccn3n2)cc1	x	x	8.0%	x	x
Cc1ccc(NC(=O)OCc2ccccc2S(C)=O)cc1 (stereo not drawn)	-6.4%	38.4	u	x	30.2*
FC(F)(F)c1cccc(-c2noc(-c3cc(-c4ccccc4)c(C(F)(F)F)s3)n2)c1	x	5.2	x	x	-3.5
O=C(COc1ccc(/C=N/NC(=O)c2cccnc2)cc1)Nc1ccccc1	0.8%	24.7	8.2%	-0.7%	29.0*
COc1ccccc1C(=O)Nc1nnc(-c2ccco2)s1	66.3%	133.0*	-1.4%	-129.2%	42.1*
Cc1cccc(NC(=O)C2CCN(S(=O)(=O)c3ccc(F)cc3)CC2)c1C	x	x	3.2%	x	x
COc1cccc(-c2csc(NC(=O)Oc3ccccc3)n2)c1	-22.9%	137.1*	-0.3%	-52.3%	47.6*
COc1ccc(NC(=O)CCN2C(=O)c3ccccc3C2=O)cc1	-12.7%	x	u	12.2%	-1.7
Cc1csc(SCCn2c(N3CCN(c4ccccc4)CC3)nc3c2c(=O)[nH]c(=O)n3C)n1	18.8%	-19.3	9.4%	-23.7%	-4.9
Cc1ccc(NC(=O)c2nc3nccc(C)n3n2)c(C)c1	-8.3%[11.4 µM]	79.9*	u	x	30.4*
CN(CC(=O)Nc1ccccc1Br)C(=O)CCC1CCCC1	77.2%	44.9*	-0.3%	1.8%	56.8*
O=C1C(Cl)=C(NC2CCCCC2)C(=O)N1c1ccc(Cl)cc1	-26.4%	52.9*	-13.6%	0.2%	25.4*
CCC(=O)N1c2ccc(S(=O)(=O)N3CCCCCC3)cc2CC1C (stereo not drawn)	x	x	2.4%	x	x
COc1ccc(N2CC(NC(=O)/C=C\c3ccc4c(c3)OCO4)CC2=O)cc1 (stereo not drawn)	x	x	-0.6%	x	x
O=C(Cn1cnc2ccccc2c1=O)c1ccc(OC(F)F)cc1	-25.6%	57.1*	-4.4%	-50.6%	34.4*
Clc1ccc2c(c1)CNc1c(ncnc1N1CCOCC1)O2	23.3%	-13.9	u	u	11.6*
O=C(c1ccccc1)C1C(c2ccccc2)C1[N+](=O)[O-] (stereo not drawn)	-28.7%	19.6	3.9%	9.4%	-1.7
CCOc1ccc(C(=O)NCC(c2cccs2)N(C)C)cc1 (stereo not drawn)	0.8%	28.5*	-5.7%	-8.5%	35.2*
SMILES	AmpC no deterg	Shiga toxin inh	AmpC detergent	NS1 function inh	CHX counter
O=c1[nH]ccc2c(S(=O)(=O)N3CCCNCC3)cccc12	x	-5.4	x	x	-4.8
CC(=O)c1ccc(N2CCC(C)CC2)c(F)c1	-6.1%	40.7	1.1%	x	28.8*
CC(C)Cc1ccc(C(=O)NCCOc2ccccc2)o1	-3.7%	80.1*	-2.0%	-14.3%	28.7*
COc1cc(/C=N/NC(=S)NC2CC3CC2C2C=CCC32)ccc1O (stereo not drawn)	-42.5%	88.7	13.2%	14.0%	33.6*
NS(=O)(=O)c1cccc(NC(=O)c2cc3ccccc3o2)c1	-20.3%	56.1*	1.2%	-2.0%	25.1*
S=C(NCCc1ccccc1)Nc1ccc(Cl)cc1Cl	-19.9%	60.8*	-7.7%	5.7%	34.4*
O=C(CSc1nc2ccccc2o1)Nc1nccs1	-52.2%	30.7	3.7%	x	27.7*
O=C(CCN1C(=O)/C(=C/c2ccccc2Cl)SC1=S)NC1CCCC1	-7.7%	-2.2	-8.1%	16.1%	-3.4
CC(NC(=O)CN1C(=O)NC2(CCCCCCC2)C1=O)c1ccccc1 (stereo not drawn)	-13.9%	x	x	x	x
Cc1ccc(C(=O)Oc2ccc(/C=C3\C(=N)N4N=C(N5CCOCC5)SC4=NC3=O)cc2)cc1	-3.9%	59.3*	0.4%	4.5%	26.1*
O=C(NCCOc1ccccc1)c1cc2ccccc2o1	x	116.9*	4.6%	-60.0%	44.7*
CC(C)c1nc(-c2ccc([N+](=O)[O-])cc2)cs1	-21.9%	56.1*	-13.7%	0.0%	38.9*
CCOc1ccc(C(=O)NCC(C)NC(=O)c2ccc(OCC)cc2)cc1 (stereo not drawn)	-14.7%	0.4	-11.9%	9.3%	1.0
CC(=O)Nc1ccc(S(=O)(=O)N(C)CC(=O)Nc2nc3ccccc3[nH]2)cc1	-15.6%	x	u	x	x
COc1ccc(CCNC(=O)CSCc2nc(-c3ccc(OC)c(OC)c3)oc2C)cc1OC	x	x	-11.4%	x	x
CCN=c1scc(C)n1/N=C/c1ccc(O)c(O)c1O	10µM*	48.5	-3.3%	-13.9%	25.4*
CC(=O)N1c2ccc(S(=O)(=O)NCc3ccco3)cc2CC1C (stereo not drawn)	1.1%	23.1	-0.9%	4.7%	5.4
CCC(=O)Nc1ccc(NC(=O)/C=C/c2ccc(Cl)cc2)cc1	-8.9%	-10.1	-2.9%	3.3%	0.2
Nn1c(SCc2ccccc2F)nnc1-c1cccnc1	-14.1%	74.8*	-0.8%	1.7%	40.2*
Cc1ccc(/C=N/NC(=O)NC2CCCCC2)o1	-12.4%[11.4 µM]	41.5*	-0.7%	x	20.9*
C=CCOn1c(=O)c(-c2ccc(OC)cc2)[n+]([O-])c2ccccc21	-4.1%	51.9	u	-16.0%	14.0*
Cc1cc(C(=O)CSc2nnnn2-c2ccc(O)cc2)c(C)n1C	-30.2%	66.1*	-7.4%	x	25.0*
Cc1cccc(-n2c(SCC(=O)Nc3ccccc3C)nc3c(oc4ccccc43)c2=O)c1	x	x	2.6%	x	x
COc1ccc(OC)c(CNc2ccc3c(c2)nc(C)n3C)c1	-1.2%	31.7	3.7%	7.9%	9.4*
CC1=C(C(=O)Nc2ccccn2)C(c2ccc(Cl)cc2Cl)NC(=S)N1 (stereo not drawn)	u	111.3*	4.1%	x	34.7*
Cc1c(C(=O)N(CCO)Cc2ccccc2)oc2c(F)cccc12	15.2%	32.3*	u	-17.4%	35.2*
C/C(=N\NC(=O)c1ccncc1)c1c(O)n(Cc2ccccc2)c(=O)[nH]c1=O	-44.6%	-13.2	-4.0%	10.6%	16.7
COc1ccc(C(C)NC(=O)Nc2ccc(C(C)=O)cc2)cc1OC (stereo not drawn)	-35.0%	22.7	3.0%	-1.5%	22.6*
Cc1ccc(Nc2nc3ccccc3n3cnnc23)cc1C	-2.4%	31.3*	-12.8%	-2.1%	37.0*
CCC(=O)Nc1c(-c2ccc(C)cc2)nc2ccc(C)cn12	-24.0%	2.2	u	4.4%	4.1
